Assay outcomes from PubChem BioAssay.
The list is not random: actives were taken first. Their share in the collection is about 4.1%.
Bead autofluor = compound fluorescence in toxin protease inhibitor counterscreen; compound autofluorescence counterscreen, microsphere flow cytometry; active compounds read high; fluorescence intensity (test concentration not listed); actives 3.1% (n = 360,000); in the data active = fluorescence intensity above about 16000; inconclusive = no clear call, values can overlap the other calls
MazEF act = MazEF (E. coli) toxin RNase activation; P0AE70; FAM/BHQ RNA-DNA oligo cleavage fluorescence, 5 h; activation, % at 20 µM; actives 0.32% (n = 350,000); AID 504720; in the data active = activation above about 50%
Target sequence (P0AE70 whole entry, looked up): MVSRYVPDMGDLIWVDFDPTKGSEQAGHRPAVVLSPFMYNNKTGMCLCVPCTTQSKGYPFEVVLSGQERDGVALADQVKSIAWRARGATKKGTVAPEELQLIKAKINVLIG
BoNT-A LC inh2 = inhibitors of Botulinum neurotoxin A light chain protease. AID 588499. actives 0.17% (n = 360,000). inhibition, % at 10 µM. multiplex microsphere protease substrate cleavage, flow cytometry; note: plate controls were buffer without enzyme for full effect and enzyme alone for no effect
BoNT-F LC inh = inhibitors of Botulinum neurotoxin F light chain protease; Multiplex microsphere protease cleavage assay, flow cytometry; inhibition, % at 10 µM; actives 0.22% (n = 360,000); AID 588497; in the data active = inhibition above about 35%, passing the limit was not always enough; inconclusive = no clear call, values can overlap the other calls; note: plate controls were buffer without enzyme for full effect and enzyme alone for no effect
DUSP3 inh = inhibitors of human VHR1 phosphatase (DUSP3). actives 0.52% (n = 290,000). recombinant VHR phosphatase, pNPP absorbance. inhibition, % at 13.3 µM. P51452; in the data active = inhibition above about 50%
Target sequence (P51452 whole entry, looked up): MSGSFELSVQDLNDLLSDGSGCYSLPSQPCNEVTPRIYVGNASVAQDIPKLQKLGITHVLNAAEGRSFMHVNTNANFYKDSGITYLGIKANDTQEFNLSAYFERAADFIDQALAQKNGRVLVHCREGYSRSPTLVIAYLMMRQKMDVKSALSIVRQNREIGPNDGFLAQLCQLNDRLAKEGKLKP
Anthrax LF inh2 = blocks Bacillus anthracis lethal factor protease | P15917 | multiplex microsphere protease cleavage assay, LF | inhibition, % at 10 µM | actives 0.12% (n = 360,000) | AID 588501; note: plate controls were buffer without enzyme for full effect and enzyme alone for no effect
Numbers without * were called inactive; ? = inconclusive; · = not tested or not shown. Cut-off read from the data, not from the text of the source, unless noted: active = inhibition above about 30%; inconclusive = no clear call, values can overlap the other calls; inactive = below that.

SMILES	Bead autofluor	MazEF act	BoNT-A LC inh2	BoNT-F LC inh	DUSP3 inh	Anthrax LF inh2
O=[N+]([O-])c1ccc(N2CCCC2)c2ccncc12	4239	1.9	3.3	-8.4	17.9	-1.3
COc1ccccc1NC(=O)/C=C/c1cc([N+](=O)[O-])ccc1OC(F)F	6184	22.0	-0.3	-8.5	22.6	2.8
COc1ccc(C(=O)c2sc(Nc3ccccc3)c(C(=O)Nc3ccc(OC)c(OC)c3)c2N)cc1	2846	-12.6	0.5	1.5	-10.5	-2.9
O=C(O)C1(NS(=O)(=O)c2ccc(Cl)cc2)CCCCC1	19428*	-3.3	?	2.0	17.5	-3.8
COC(=O)c1c(NC(=O)c2ccccc2)sc2c1CC(C)(C)OC2	16350*	-2.9	?	-2.1	11.6	-12.5
COc1cc(OC)cc(C(=O)NC2CCSC2=O)c1 (stereo not drawn)	17088*	2.7	-1.3	-3.7	22.3	-2.0
CCSc1ccccc1C(=O)NCc1ccc(S(N)(=O)=O)cc1	23721*	-2.4	-0.6	-2.3	9.9	-0.3
Cc1cc(C)n2nc(CNS(=O)(=O)c3cccc([N+](=O)[O-])c3)nc2n1	6415	3.3	0.4	2.0	-3.6	0.3
CCn1c(NC(=O)c2ccc(COc3ccc(C)cc3[N+](=O)[O-])o2)nc2ccccc21	22323*	0.3	1.6	1.2	24.4	-1.0
O=C(c1c(F)cccc1F)N1CCCC(c2nc(-c3ccc(Cl)cc3)no2)C1 (stereo not drawn)	3848	0.5	3.8	?	14.8	-6.8
COc1ccccc1N=Nc1c(O)[nH]c2ccc(Br)cc12	3600	137.0*	2.7	21.0	13.9	6.2
CC(=O)c1ccc(OC(=O)C(CCS(C)(=O)=O)N2C(=O)c3ccccc3C2=O)cc1 (stereo not drawn)	21318*	-1.8	-2.4	-1.2	14.0	0.2
CN1C(=O)CC(=O)N(C)c2cc(S(=O)(=O)N(C)Cc3ccccc3)ccc21	6195	-2.3	0.5	0.6	1.8	0.2
O=C(Nc1cccc2cccnc12)c1cccnc1	18275*	4.5	6.3	6.7	20.8	-1.2
COc1ccccc1-n1cc([C@@H]2C[C@H]3CN(c4ccccc4)C(=O)[C@]34CCCN24)cn1	28945*	-59.5	?	?	29.3	?
CSc1nsc(SCC(=O)Nc2c(C)n(C)n(-c3ccccc3)c2=O)n1	20801*	0.9	2.1	0.8	18.8	0.9
Cc1nc(NCC2CCCO2)c2oc3ccccc3c2n1 (stereo not drawn)	21375*	1.2	2.9	4.0	16.6	0.3
CCc1[nH]c(=O)c(C#N)c2c1CSC(C)(C)C2	23170*	10.7	?	1.9	9.4	0.4
Cc1ccccc1-n1c(SCC(=O)N2CCOCC2)nc(O)cc1=O	21580*	-2.0	?	-3.7	5.0	0.5
O=[N+]([O-])c1ccc(Sc2cccc3cccnc23)c([N+](=O)[O-])c1	20643*	0.8	?	6.1	43.2	-2.2
O=C(Cn1c(=O)oc2ccccc21)N1CCN(S(=O)(=O)c2ccccc2)CC1	3692	-31.2	-0.3	2.1	·	6.3
C[n+]1cn(CC(O)COCc2ccccc2)c2ccccc21 (stereo not drawn)	10066	1.3	0.5	-2.4	32.9	-0.1
CSc1ccccc1C(=O)NC1CCCCCC1	20204*	-3.2	1.3	1.1	-33.1	0.7
Cc1cc(Cl)ccc1Oc1nc(-c2ccc(F)cc2)ccc1C#N	22004*	7.7	?	0.2	14.0	-0.8
O=S(=O)(NCCS(=O)(=O)N1CCN(c2ccc(F)cc2)CC1)c1ccccc1	2948	-2.7	-0.3	-6.4	·	-0.1
SMILES	Bead autofluor	MazEF act	BoNT-A LC inh2	BoNT-F LC inh	DUSP3 inh	Anthrax LF inh2
Cc1ccccc1NC(=O)c1ccc(C)c(S(=O)(=O)NCc2cccnc2)c1	4532	-5.7	-2.5	4.6	38.4	-2.0
O=C(CSc1nc2ccccc2c(=O)n1NC(=O)Cc1ccccc1)NCc1ccccc1	23372*	5.8	-1.6	-7.4	3.0	0.5
Cc1c([N+](=O)[O-])cc(C(=O)Oc2ccc(Br)cc2C(=S)N2CCCCC2)cc1[N+](=O)[O-]	22033*	1.3	?	1.2	32.7	-2.9
CCc1nc(NCc2cccnc2)c2oc3ccccc3c2n1	16165*	1.5	1.7	0.2	26.3	-0.9
Cc1nn(Cc2ccccc2)c(C)c1NC(=O)c1cccs1	10350	-22.3	1.0	4.3	4.2	0.1
CCCn1nc(C(=O)Nc2ccc3nc(N4CCOCC4)sc3c2)ccc1=O	·	8.2	·	·	·	·
COc1ccccc1-c1cc(C(=O)NC(C)C)no1	8192	-10.5	0.4	-7.2	47.9	0.8
CCc1ccccc1NC(=O)COc1cccc(-n2cnnn2)c1	3834	-5.2	0.5	-21.8	17.1	4.2
COc1cccc(CCC2C(=O)CCCC2=O)c1	3962	-2.1	-0.8	-9.2	·	-3.7
COc1cccc(-c2cc(C(=O)Nc3c(C)nn(Cc4ccccc4)c3C)no2)c1	10684	0.0	1.0	10.5	-8.6	-1.5
O=C(NCCCn1ccnc1)c1cc(-c2ccc3c(c2)OCO3)on1	20683*	3.4	0.1	-1.9	-2.0	1.0
Cc1ccc(-c2noc(C3CCCN(C(=O)c4c(F)cccc4F)C3)n2)cc1 (stereo not drawn)	21313*	-3.5	1.9	3.9	0.8	-7.2
O=C(CN(Cc1ccccc1)S(=O)(=O)c1ccc2c(c1)OCCO2)N/N=C/c1ccc(F)cc1	9995	-5.9	-0.4	-3.2	29.7	-5.8
COc1cc(N)c(Cl)cc1C(=O)OCC(=O)Nc1cccnc1Cl	·	5.3	·	·	·	·
CCOC(=O)C1(CCc2ccccc2)CCN(Cc2cccc3nccnc23)CC1	3420	3.3	0.4	-2.1	-3.8	-2.6
CC(C)CC(=O)NC1(C(F)(F)F)C(=O)N(Cc2ccccc2)C2=C1C(=O)CC(C)(C)C2 (stereo not drawn)	21893*	11.5	2.3	4.3	3.3	-2.9
CC(=O)Nc1ccc(NC(=O)CNS(=O)(=O)c2ccc(C)cc2)cc1	8266	-6.3	0.3	-4.2	2.6	2.0
COc1ccc(C(=O)Nc2nc(C)c(C(C)=O)s2)cc1S(=O)(=O)N1CCOCC1	·	69.1*	·	·	·	·
COc1cc(C2=NOC(C(=O)Nc3ccc(C)cc3)C2)cc(OC)c1OC (stereo not drawn)	19324*	-1.7	2.1	1.3	17.2	-1.6
O=C(c1ccccc1OCc1ccccc1Br)N1CCN(c2ncccn2)CC1	16398*	-2.1	-0.6	-5.2	-10.5	-1.1
COC(=O)C1=C(C)N(C(C)C)C(=O)C1(NC(=O)C1CCCCC1)C(F)(F)F (stereo not drawn)	19805*	-0.6	?	1.5	14.5	-4.0
OC(CC1CC12c1ccccc1-c1ncccc12)(c1ccccc1)c1ccccc1 (stereo not drawn)	5889	0.2	0.0	1.8	15.2	-6.8
